# hcDAF-12 act = H. contortus DAF-12 nuclear receptor activators, primary screen, cell-based, luminescence, HEK293, lit1-tk-luc reporter; HEK293 hcDAF-12 lit1-tk-luc reporter; 0% DMSO, 100% Δ7-dafachronic acid; activation, % at 6.8 µM; 370,000 tested, 1.4% active; AID 652067, 2013;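 active = activation above the mean of all tested compounds plus 3 SD, cut at about 5.5% in these data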
# ssDAF12 agonist = S. stercoralis DAF-12 nuclear receptor activators, primary screen, cell-based, luminescence, HEK293, GRIP1 co-expression, lit1-tk-luc; Nuclear hormone receptor DAF-12 (Strongyloides stercoralis); HEK293 ssDAF-12/GRIP1 lit1-tk-luc reporter; % of 3 µM dafachronic acid response; activation, % at 6.8 µM; 370,000 tested, 1% active;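 active = activation above the mean over all tested compounds plus 3 SD, cut at about 0.9% in these data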
# DAX1 StAR inh = DAX1 (NR0B1) inhibitors on StAR promoter, primary screen, cell-based, luminescence, SF-1 (NR5A1), full-length DAX-1; inhibition, % at 6.8 µM; HEK293T StAR-luciferase reporter, SF-1/DAX-1 repression relief; 370,000 tested, 1.1% active;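 active = inhibition above the mean over all tested compounds plus 3 SD, cut at about 3.6% in these data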;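 note: higher inhibition means more luminescence from relief of DAX-1 repression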
# hgDAF-12 ag = H. glycines DAF-12 receptor agonists, primary screen, cell-based, luminescence, HEK293, GAL4 fusion, UAS-luciferase; HEK293 GAL4-hgDAF12 UAS-luciferase reporter, agonist luminescence; normalized to butyrate control; activation, % at 6.8 µM; 370,000 tested, 1.8% active;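 active = activation above a cutoff set at the mean of all screened compounds plus 3 SD, cut at about 10% in these data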
# SMARCA2 act = SMARCA2 (BRM) function activators, primary screen, cell-based, luminescence, high throughput | MG213 cells, MMTV-luciferase reporter, dexamethasone, overnight | activation, % at 9.1 µM | 370,000 tested, 1% active | AID 652017, 2013; in the data active = activation above about 7.8%
# DAX1 inh confirm = DAX1 (NR0B1) inhibitors relieving SF-1 repression, confirmation, cell-based, luminescence, HEK293T, full-length DAX-1, SF-1 activated StAR promoter; inhibition, % at 6.8 µM; HEK293T StAR-promoter luciferase reporter, SF-1/DAX-1 repression; AID 652134, 2013; shares compounds with DAX1 StAR inh; 2,400 tested, 87% active;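 active = inhibition above the average of every tested compound plus 3 SD, cut at about 3.8% in these data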
# Target sequence (P51843 whole entry, looked up): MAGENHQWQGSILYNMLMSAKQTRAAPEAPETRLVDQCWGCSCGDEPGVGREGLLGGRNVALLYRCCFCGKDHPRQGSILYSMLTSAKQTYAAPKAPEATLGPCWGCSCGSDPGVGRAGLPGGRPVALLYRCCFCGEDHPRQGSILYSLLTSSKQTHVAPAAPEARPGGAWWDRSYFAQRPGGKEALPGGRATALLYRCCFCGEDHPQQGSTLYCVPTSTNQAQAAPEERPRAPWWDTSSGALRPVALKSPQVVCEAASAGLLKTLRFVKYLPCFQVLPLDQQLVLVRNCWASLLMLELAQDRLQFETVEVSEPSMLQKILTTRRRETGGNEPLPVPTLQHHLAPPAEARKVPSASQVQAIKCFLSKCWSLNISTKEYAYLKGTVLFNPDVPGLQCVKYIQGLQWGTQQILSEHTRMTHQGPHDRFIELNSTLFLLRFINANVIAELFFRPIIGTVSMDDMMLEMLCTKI
# SF1 mutant ctr = StAR reporter signal changes without DAX1, counter-screen for DAX1 inhibitor project, cell-based, luminescence, AF-2 mutant SF-1, transactivation; shares compounds with DAX1 StAR inh; HEK293 StAR-luciferase, SF-1 AF2 mutant; inhibition, % at 6.8 µM; 2,400 tested, 78% active; AID 652136, 2013;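 active = inhibition above the mean of all tested compounds plus 3 SD, cut at about 3% in these data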
# LXR ag = LXR agonists, Gal4 luciferase reporter, confirmation, counter-screen for hcDAF-12 agonist project, cell-based, luminescence, HEK293, H. contortus campaign. HEK293 Gal4-LXR tk-luc reporter, 24 h; normalized: DMSO 0%, positive control 100%. activation, % at 6.8 µM. shares compounds with hcDAF-12 act. AID 743027, 2013. 3,400 tested, under 10 active;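 active = mean percent activation of the reporter above a cutoff set as the average over tested compounds plus their standard deviation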
# hcDAF12 conf = H. contortus DAF-12 receptor agonists, confirmation, cell-based, luminescence, HEK293, lit1-tk-luc, triplicate; activation, % at 6.8 µM; AID 743032, 2013; 3,400 tested, 61% active; HEK293 hcDAF-12 lit1-tk-luc reporter; % of Δ7-dafachronic acid response; shares compounds with hcDAF-12 act;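 active = mean activation across triplicate tests above the threshold derived from the earlier primary screen, cut at about 5.5% in these data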
# hgDAF12 conf = H. glycines DAF-12 receptor agonists, confirmation, cell-based, luminescence, HEK293, GAL4-LBD fusion; shares compounds with hgDAF-12 ag; 3,300 tested, 80% active; activation, % at 6.8 µM; HEK293 GAL4-hgDAF12 luciferase reporter, agonist mode; percent of butyrate response; AID 743050, 2013;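 active = mean activation over triplicate wells above the hit cutoff derived from the earlier primary screen, cut at about 11% in these data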
# LXR ag 2 = LXR agonists, Gal4 luciferase reporter, confirmation, counter-screen for hgDAF-12 agonist project, cell-based, luminescence, HEK293, H. glycines campaign. 3,300 tested, under 10 active. 24 h. shares compounds with hgDAF-12 ag. activation, % at 6.8 µM. AID 743051, 2013;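 active = mean activation of the triplicate above a set limit carried over from the primary screen, none filed active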
# Hits are given with their value; 0 = inactive; - = no result given. Only some compounds are listed: those with a hit (about 4.2% of all), similar ones and a draw of the others.
SMILES,hcDAF-12 act,ssDAF12 agonist,DAX1 StAR inh,hgDAF-12 ag,SMARCA2 act,DAX1 inh confirm,SF1 mutant ctr,hgDAF12 conf,LXR ag 2,others
COC(=O)[C@]12C[C@H](CC(=O)NCc3ccc(C)o3)C(=O)N(Cc3ccc4c(c3)OCO4)C1=C[C@H](C(C)C)O[C@@H]2C1CC1,0,0,0,0,0,-,-,-,-,
CC(=O)c1cc(-c2cccc(C(C)C)c2)c(=O)n2c1CCC2,0,0,0,0,0,-,-,-,-,
Nc1c(C(=O)Nc2ccc3c(c2)OCCO3)nnn1Cc1ccc(Br)cc1,9.4,1.3,8.1,22,0,12,8.6,22,0,LXR ag=0;hcDAF12 conf=6.7
Cc1ccc2oc(=O)c3cc(C(=O)NCCCN4CCC(C)CC4)sc3c2c1,0,0,0,0,0,-,-,-,-,
O=C(N=c1nc2ccccn2s1)c1ccccc1,11.4,1.1,5.2,21.9,0,11.2,0,0,0,LXR ag=0;hcDAF12 conf=13.4
CN(C)c1ccc(C(=S)NCc2ccco2)cc1,7.5,0.9,5.2,15.9,0,11.5,5.6,20.3,0,LXR ag=0;hcDAF12 conf=10.3
C=CCN1C(=O)[C@H](CC(=O)N2CCN(C(=O)C3CC3)CC2)[C@@]2(C(=O)OCC)CCCC=C12,0,0,0,0,0,-,-,-,-,
O=C(CCCc1ccccc1)N1CCc2ccccc21,7.8,2.0,6.2,16,0,17,6.7,18,0,LXR ag=0;hcDAF12 conf=10
O=C(Nc1ccc(Cl)cc1Cl)c1ccc2c(c1)OCCO2,7.5,0,8.7,14,0,17,6.7,17,0,LXR ag=0;hcDAF12 conf=6.3
Cc1cc(NS(=O)(=O)c2ccc(NC(=O)CSc3nnc(-c4cnccn4)n3-c3ccccc3)cc2)nc(C)n1,0,0,0,0,0,-,-,-,-,
Cc1ccc(C(=O)Nc2ccc3c(c2)OCO3)cc1Cl,6.1,0,11,18,0,11,6.6,20,0,
COc1ccc(-c2nnn3c2C2c4cc(-c5cccc(F)c5)ccc4CCN2C(=O)C3)cc1 (stereo unspecified),0,0,0,0,0,-,-,-,-,
C=CCNC(=S)N1C[C@H]2CON(C)[C@H]2C[C@H]1c1ccccc1Br,0,0,0,0,0,-,-,-,-,
Cc1noc(C(=O)Nc2ccc(C#N)cc2)c1Cl,0,0,0,0,0,-,-,-,-,

# High-throughput results from PubChem.
